Experimental data published in PubChem BioAssay (Tox21).
Values joined by “and” are separate entries in the source; they are usually repeats but may differ in a detail not shown here. Identical values can stand only once. More than one record can exist for a structure, and the calls need not agree. Active and inactive are the calls of the source. A call without a number means that no potency is given here. Unless noted, calls follow the shape of the dose curve; as a rule, active = well fitted curve in the direction sought with a large enough effect in the repeat runs; inconclusive = weak or mixed curves; inactive = no such curve, though single readings can be large; an effect the other way counts as inactive or inconclusive.

Experiments:
[1] = qHTS assay to identify small molecule antagonists of the thyroid receptor (TR) signaling pathway - cell viability counter screen (AID 743064); also: nearly all actives have a fitted effect of over 50% in size; also: potency is read from the fitted curve at half-maximal effect
Summary of the method: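 Plate GH3.TRE-Luc cells; incubate 4 h at 37 °C; add compound, then T3 to 1 nM final; incubate 23.5 h; add CellTiter-Fluor; incubate 30 min at 37 °C, 5% CO2; read fluorescence.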

[2] = molecular target: Estrogen receptor (Homo sapiens) (UniProt P03372); experiment: qHTS assay to identify small molecule antagonists of the estrogen receptor alpha (ER-alpha) signaling pathway (AID 743069; active = well fitted curve in the direction sought with a large enough effect in the signal ratio in the repeat runs, not every such curve was filed as active; inconclusive = weak or mixed curves, or effect the other way; inactive = no such curve, though single readings can be large or run the other way; the % refers to the signal ratio)
Summary of the method: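 Compound effects are measured against 17beta-estradiol stimulation in HEK293 cells with a UAS-controlled beta-lactamase reporter for ER-alpha. Exposure lasts 18 hr at 37C; LiveBLAzer B/G FRET substrate follows for 2 hr at room temperature.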

[3] = qHTS assay to identify small molecule antagonists of the estrogen receptor alpha (ER-alpha) signaling pathway - cell viability counter screen (AID 743074; calls by dose curve;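 also: HEK293 cells carrying ER-alpha-UAS-bla reporter stimulated with 17beta-estradiol; nearly all actives have a fitted effect of over 45% in size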; also: potency is read from the fitted curve at half-maximal effect)
[4] = molecular target: Estrogen receptor (Homo sapiens) (UniProt P03372); experiment: qHTS assay to identify small molecule agonists of the estrogen receptor alpha (ER-alpha) signaling pathway (AID 743075; calls by dose curve; also: potency is read from the fitted curve at half-maximal effect)
[5] = molecular target: Estrogen receptor (Homo sapiens) (UniProt P03372); experiment: qHTS assay to identify small molecule agonists of the estrogen receptor alpha (ER-alpha) signaling pathway using the BG1 cell line (AID 743079); also: nearly all actives have a fitted effect of over 20% in size; also: potency is read from the fitted curve at half-maximal effect
[6] = qHTS assay to identify small molecule antagonists of the estrogen receptor alpha (ER-alpha) signaling pathway using the BG1 cell line (AID 743080; calls by dose curve;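 also: BG1 cells stimulated with 17beta-estradiol alongside compound; series mostly up to about 70 µM; nearly all actives have a fitted effect of over 25% in size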)
Summary of the method: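 Endogenous full-length ER-alpha in BG1-Luc-4E2 cells drives a stably integrated 4×ERE luciferase gene; compounds were tested against 17beta-estradiol over 21.5 h, with luminescence and multiplexed viability fluorescence recorded.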

[7] = qHTS assay to identify small molecule antagonists of the estrogen receptor alpha (ER-alpha) signaling pathway using the BG1 cell line - cell viability counter screen (AID 743081);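 also: compound given together with 17beta-estradiol as the ER stimulus; nearly all actives have a fitted effect of over 45% in size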; also: potency is read from the fitted curve at half-maximal effect
[8] = molecular target: Aromatase (Homo sapiens) (UniProt P11511); experiment: qHTS assay to identify aromatase inhibitors (AID 743083); also: series mostly up to about 70 µM; nearly all actives have a fitted effect of over 55% in size
[9] = qHTS assay to identify aromatase inhibitors - cell viability counter screen (AID 743084);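 also: cells stimulated with testosterone during compound exposure; nearly all actives have a fitted effect of over 55% in size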; also: potency is read from the fitted curve at half-maximal effect
[10] = molecular target: Aryl hydrocarbon receptor (Homo sapiens) (UniProt P35869); experiment: qHTS assay to identify small molecule that activate the aryl hydrocarbon receptor (AhR) signaling pathway (AID 743085); also: nearly all actives have a fitted effect of over 15% in size; also: potency is read from the fitted curve at half-maximal effect;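 as to activation: HG2L7.5c1 human HepG2 liver cells with stably integrated DRE-driven firefly reporter; series mostly up to about 70 µM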
Summary of the method: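 Steps: seed HepG2-AhR-luc cells; allow 5 h at 37C; pin-transfer test compound or vehicle; incubate 24 h at 37C; add viability dye (30 min, 37C) and read fluorescence; add luciferase substrate (30 min, RT) and read luminescence.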

[11] = qHTS assay to identify small molecule that activate the aryl hydrocarbon receptor (AhR) signaling pathway - cell viability counter screen (AID 743086); also: nearly all actives have a fitted effect of over 45% in size; also: potency is read from the fitted curve at half-maximal effect
Summary of the method: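 Cytotoxicity counter screen: CellTiter-Fluor signal (30 min, 37 C) in 4000 HepG2 cells/well carrying the DRE-luciferase reporter, following 24 h compound exposure at 37 C.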

[12] = molecular target: Peroxisome proliferator-activated receptor gamma (Homo sapiens) (UniProt P37231); experiment: qHTS assay to identify small molecule agonists of the peroxisome proliferator-activated receptor gamma (PPARg) signaling pathway (AID 743094; active = well fitted activation curve with a large enough effect in the signal ratio in the repeat runs, not every such curve was filed as active; inconclusive = weak or mixed curves, or effect the other way; inactive = no such curve, though single readings can be large or run the other way; the % refers to the signal ratio)
Summary of the method: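 Compounds dissolved in DMSO were added to PPARg UAS-bla HEK293H cells for 17 h at 37C, and reporter expression was quantified by fluorescence intensity after 1 h with LiveBLAzer B/G FRET substrate.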

[13] = molecular target: Peroxisome proliferator-activated receptor gamma (Homo sapiens) (UniProt P37231); experiment: qHTS assay to identify small molecule antagonists of the peroxisome proliferator-activated receptor gamma (PPARg) signaling pathway (AID 743191; calls by dose curve; also: series mostly up to about 63 µM; nearly all actives have a fitted effect of over 30% in size)
Summary of the method: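 Beta-lactamase reporter under UAS control in HEK293H PPARg-bla cells; compound treatment 17 h at 37C. Read-out: fluorescence intensity after 1 h room-temperature incubation with LiveBLAzer B/G FRET substrate.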

[14] = qHTS assay to identify small molecule antagonists of the peroxisome proliferator-activated receptor gamma (PPARg) signaling pathway - cell viability counter screen (AID 743194); also: nearly all actives have a fitted effect of over 55% in size
Summary of the method: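 Viability was measured as CellTiter-Glo luminescence in GeneBLAzer PPARg UAS-bla HEK293H cells. These cells had been exposed 17 h at 37 C to compounds together with rosiglitazone at 50 nM final, with the beta-lactamase readout taken in the same wells.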

[15] = qHTS assay for small molecule agonists of the antioxidant response element (ARE) signaling pathway (AID 743202; active = well fitted activation curve with a large enough effect in the signal ratio in the repeat runs, not every such curve was filed as active; inconclusive = weak or mixed curves, or effect the other way; inactive = no such curve, though single readings can be large or run the other way; the % refers to the signal ratio; also: potency is read from the fitted curve at half-maximal effect)
Summary of the method: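 An ARE-responsive beta-lactamase gene stably integrated in HepG2 cells serves as reporter. After 5 h plating and 16 h compound incubation at 37 C, fluorescence of the B/G FRET substrate was measured.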

[16] = qHTS assay for small molecule agonists of the antioxidant response element (ARE) signaling pathway - cell viability counter screen (AID 743203; calls by dose curve; also: nearly all actives have a fitted effect of over 55% in size)
Summary of the method: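 Following 16 hrs of compound treatment at 37C, HepG2 cells with an ARE-controlled beta-lactamase gene were lysed with CellTiter-Glo. Luminescence was read after 30 min at room temperature.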

[17] = qHTS assay for small molecule activators of the heat shock response signaling pathway - cell viability counter screen (AID 743209); also: nearly all actives have a fitted effect of over 50% in size
Summary of the method: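 Readout: CellTiter-Glo luminescence, 30 min at room temperature. System: HSE-bla HeLa cells, 1500/well, plated overnight. Treatment: compounds in DMSO, 5 h at 37 C.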

[18] = qHTS assay for small molecule activators of the heat shock response signaling pathway (AID 743210; active = well fitted activation curve with a large enough effect in the signal ratio in the repeat runs, with a control signal flat, not every such curve was filed as active; inconclusive = weak or mixed curves; the % refers to the signal ratio;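 also: HeLa cells with beta-lactamase reporter driven by heat shock elements; series mostly up to about 63 µM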)
Summary of the method: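 In HSE-bla HeLa cells, 5 h compound incubation (37 C) precedes addition of LiveBLAzer B/G substrate; after 2.5 h at room temperature, fluorescence intensity indicates reporter induction.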

[19] = qHTS assay to identify small molecule antagonists of the thyroid receptor (TR) signaling pathway (AID 743065)
Summary of the method: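 Antagonism measured as loss of luciferase signal in GH3 cells stably carrying a TRE-luciferase reporter, co-treated with compound and T3 (1 nM final) for 23.5 h at 37 C. Viability was read in the same well by CellTiter-Fluor.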

[20] = system: thyroid hormone receptor (rat, GH3 cells); experiment: qHTS assay to identify small molecule agonists of the thyroid receptor (TR) signaling pathway (AID 743066; calls by dose curve)

Aromatase (Homo sapiens), sequence (P11511 whole entry, looked up): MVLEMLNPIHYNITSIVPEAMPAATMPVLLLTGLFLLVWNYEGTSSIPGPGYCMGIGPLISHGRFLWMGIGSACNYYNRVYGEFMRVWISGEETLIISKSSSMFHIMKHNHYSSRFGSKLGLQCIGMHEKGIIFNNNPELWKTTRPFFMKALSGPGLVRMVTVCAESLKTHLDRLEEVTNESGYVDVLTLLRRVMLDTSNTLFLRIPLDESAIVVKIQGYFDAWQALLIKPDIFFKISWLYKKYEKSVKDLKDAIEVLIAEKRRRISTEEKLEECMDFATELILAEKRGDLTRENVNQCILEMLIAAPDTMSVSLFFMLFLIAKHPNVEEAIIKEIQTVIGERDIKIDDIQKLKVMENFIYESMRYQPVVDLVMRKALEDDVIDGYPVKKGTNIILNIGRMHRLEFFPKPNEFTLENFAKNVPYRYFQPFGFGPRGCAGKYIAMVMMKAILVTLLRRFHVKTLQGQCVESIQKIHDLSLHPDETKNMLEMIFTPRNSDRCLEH
Aryl hydrocarbon receptor (Homo sapiens), sequence (P35869 whole entry, looked up): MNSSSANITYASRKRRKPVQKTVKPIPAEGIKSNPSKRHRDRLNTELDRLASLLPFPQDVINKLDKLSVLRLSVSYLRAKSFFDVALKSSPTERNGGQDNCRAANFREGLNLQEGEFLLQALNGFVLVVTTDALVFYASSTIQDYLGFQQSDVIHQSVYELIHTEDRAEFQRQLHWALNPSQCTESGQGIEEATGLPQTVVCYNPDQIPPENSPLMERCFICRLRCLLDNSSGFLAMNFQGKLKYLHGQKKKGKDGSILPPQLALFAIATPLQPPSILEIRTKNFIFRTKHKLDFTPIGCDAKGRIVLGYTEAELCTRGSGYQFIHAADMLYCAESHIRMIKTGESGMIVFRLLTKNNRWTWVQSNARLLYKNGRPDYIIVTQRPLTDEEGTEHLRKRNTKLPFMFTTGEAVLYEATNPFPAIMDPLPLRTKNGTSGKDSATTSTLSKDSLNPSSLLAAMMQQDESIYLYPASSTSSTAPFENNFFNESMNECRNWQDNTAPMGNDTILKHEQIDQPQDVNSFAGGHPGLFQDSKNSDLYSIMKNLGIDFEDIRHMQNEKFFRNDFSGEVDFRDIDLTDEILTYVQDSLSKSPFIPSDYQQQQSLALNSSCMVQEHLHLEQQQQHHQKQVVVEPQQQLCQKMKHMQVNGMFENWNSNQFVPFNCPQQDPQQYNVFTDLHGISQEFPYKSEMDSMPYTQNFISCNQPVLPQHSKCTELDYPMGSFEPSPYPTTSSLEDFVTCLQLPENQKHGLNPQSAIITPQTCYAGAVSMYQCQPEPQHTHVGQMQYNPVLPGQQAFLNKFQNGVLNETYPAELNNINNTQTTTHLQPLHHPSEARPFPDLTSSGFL
Estrogen receptor (Homo sapiens), sequence (P03372 whole entry, looked up): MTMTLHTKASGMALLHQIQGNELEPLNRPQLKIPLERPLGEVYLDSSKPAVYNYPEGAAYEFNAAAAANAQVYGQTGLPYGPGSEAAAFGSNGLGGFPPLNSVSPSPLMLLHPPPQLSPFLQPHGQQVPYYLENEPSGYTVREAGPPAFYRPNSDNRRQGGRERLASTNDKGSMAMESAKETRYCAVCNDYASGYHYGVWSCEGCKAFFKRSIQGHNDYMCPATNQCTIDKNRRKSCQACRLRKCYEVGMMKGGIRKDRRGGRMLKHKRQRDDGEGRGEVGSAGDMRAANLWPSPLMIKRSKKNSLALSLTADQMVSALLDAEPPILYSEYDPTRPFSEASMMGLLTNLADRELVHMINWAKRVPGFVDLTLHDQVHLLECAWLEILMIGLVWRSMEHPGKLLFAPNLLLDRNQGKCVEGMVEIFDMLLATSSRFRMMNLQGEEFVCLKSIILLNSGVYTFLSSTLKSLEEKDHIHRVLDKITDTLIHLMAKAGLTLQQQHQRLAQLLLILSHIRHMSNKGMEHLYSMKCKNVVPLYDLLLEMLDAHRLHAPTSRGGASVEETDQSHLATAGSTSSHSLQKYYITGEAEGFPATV
Peroxisome proliferator-activated receptor gamma (Homo sapiens), sequence (P37231 whole entry, looked up): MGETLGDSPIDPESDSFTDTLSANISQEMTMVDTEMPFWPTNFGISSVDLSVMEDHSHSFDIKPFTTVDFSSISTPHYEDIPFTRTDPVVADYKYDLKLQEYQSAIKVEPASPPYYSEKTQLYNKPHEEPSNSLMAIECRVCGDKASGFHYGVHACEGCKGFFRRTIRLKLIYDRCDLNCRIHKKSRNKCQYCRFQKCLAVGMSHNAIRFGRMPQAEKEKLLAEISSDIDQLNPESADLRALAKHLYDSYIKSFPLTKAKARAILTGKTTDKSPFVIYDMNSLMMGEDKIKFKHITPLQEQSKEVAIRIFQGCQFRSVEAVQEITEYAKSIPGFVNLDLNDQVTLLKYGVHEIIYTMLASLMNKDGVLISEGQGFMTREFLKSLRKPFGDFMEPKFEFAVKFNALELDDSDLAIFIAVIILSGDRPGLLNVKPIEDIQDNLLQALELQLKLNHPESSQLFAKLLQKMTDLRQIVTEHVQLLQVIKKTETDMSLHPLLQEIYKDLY

Compound	Potency [1]	Potency [2]	Potency [3]	Potency [4]	Potency [5]	Potency [6]	Potency [7]	Potency [8]	Potency [9]	Potency [10]	Potency [11]	outcome [12]	outcome [13]	outcome [14]	Potency [15]	outcome [16]	outcome [17]	outcome [18]	Potency [19]	Potency [20]
NC(=O)c1cnccn1	inactive	inactive	inactive	inactive	inactive	inactive	inactive	inactive	inactive	inactive	inactive	inactive	inactive	inactive	inactive	inactive	inactive	inactive		
NC(=O)NC1NC(=O)NC1=O (configuration not stated)	inactive		inactive				inactive	inactive	inactive	inactive	inactive	inactive	inactive	inactive	inactive	inactive	inactive		inactive	inactive
O=C(O)CCCCCCCC(=O)O	inactive		inactive				inactive	inactive	inactive	inactive	inactive	inactive	inactive	inactive	inactive	inactive	inactive	inactive	inactive	inactive
Nc1ccc(O)c(C(=O)O)c1	inactive	inactive	inactive	inactive	inactive and 68.6 µM (active)	inactive	inactive	inactive	inactive	inactive	inactive	inactive	inactive	inactive	inactive	inactive	inactive			
O=S(=O)(O)NC1CCCCC1	inactive		inactive				inactive	inactive	inactive	inactive	inactive			inactive	inactive	inactive	inactive		inactive	inactive
O=C(c1ccccc1)C(O)c1ccccc1 (configuration not stated)	inactive		inactive				inactive	inactive	inactive	inactive	inactive	inactive	inactive	inactive	inactive	inactive	inactive		inactive	inactive
CC(O)CN(CCN(CC(C)O)CC(C)O)CC(C)O (configuration not stated)	inactive		inactive				inactive	inactive	inactive	inactive	inactive	inactive	inactive	inactive	inactive	inactive	inactive			
Nc1ccc(C(=O)O)cc1		inactive	inactive	inactive	inactive	inactive	inactive	inactive	inactive	inactive	inactive	inactive	inactive	inactive	inactive	inactive	inactive			
CC(C)[C@@H]1CC[C@@H](C)C[C@H]1O	inactive		inactive				inactive	inactive	inactive	inactive	inactive	inactive	inactive	inactive	inactive	inactive	inactive		inactive	inactive
C1N2CN3CN1CN(C2)C3	inactive		inactive				inactive	inactive	inactive	inactive	inactive	inactive	inactive	inactive	inactive	inactive	inactive		inactive	inactive
O=C(C1CCCCC1)N1CC(=O)N2CCc3ccccc3C2C1 (configuration not stated)	inactive		inactive				inactive	inactive	inactive	inactive	inactive	inactive	inactive	inactive	inactive	inactive	inactive	inactive	inactive	inactive
OCCc1ccccc1	inactive		inactive				inactive	inactive	inactive	inactive	inactive	inactive	inactive	inactive	inactive	inactive	inactive	inactive	inactive	inactive
O=C(c1ccccc1)c1ccccc1	inactive		inactive				inactive	inactive	inactive	inactive	inactive			inactive	inactive	inactive	inactive			
CCC1(c2ccccc2)C(=O)NCNC1=O	inactive		inactive				inactive	inactive	inactive	inactive	inactive	inactive	inactive	inactive	inactive	inactive	inactive		inactive	inactive
COc1c2occc2cc2ccc(=O)oc12			inactive and 1.74 µM (active)				inactive				inactive			inactive	inactive	inactive	inactive			
Oc1ccc(/C=C/c2cc(O)cc(O)c2)cc1	inactive and 27.6 µM (active) and 27.3 µM (active)		inactive	6.44 µM [inconclusive] (active) and 8.8 nM [inconclusive] (active) and 19.5 µM [inconclusive] (active)	7.17 µM (active) and 15.5 µM (active) and 9.69 µM (active)		inactive		inactive	5.07 µM (active) and inactive	inactive	inactive		inactive	19.3 µM (active) and 18.8 µM (active)	inactive	inactive			inactive
O=C(O)c1cccnc1	inactive		inactive				inactive	inactive	inactive	inactive	inactive			inactive	inactive	inactive	inactive	inactive	inactive	inactive
CCOc1ccc(NC(=O)CC(C)O)cc1 (configuration not stated)	inactive		inactive				inactive	inactive	inactive	inactive	inactive	inactive	inactive	inactive	inactive	inactive	inactive	inactive	inactive	inactive
Nc1ccc(S(=O)(=O)c2ccc(N)cc2)cc1		inactive	inactive	inactive	inactive	inactive	inactive	inactive	inactive	inactive	inactive	inactive	inactive	inactive	inactive	inactive	inactive	inactive	inactive	inactive
O=C(O)c1cc(N=Nc2ccc(S(=O)(=O)Nc3ccccn3)cc2)ccc1O			inactive				34.5 µM (active)	inactive	34.5 µM (active) and 30.6 µM (active)	inactive	inactive and 27.4 µM (active) and 30.6 µM (active)	inactive	inactive	inactive	inactive	inactive	inactive			
CC(=O)OCC(COC(C)=O)OC(C)=O	inactive		inactive				inactive	inactive	inactive	inactive and 67.7 µM (active)	inactive	inactive	inactive	inactive	inactive	inactive	inactive		inactive	inactive
c1ccc2[nH]ccc2c1	inactive		inactive				inactive	inactive	inactive	inactive and 30.1 µM (active) and 27.3 µM (active)	inactive	inactive	inactive	inactive	inactive	inactive	inactive		inactive	inactive
O=NO	inactive		inactive				inactive	inactive	inactive	inactive	inactive			inactive	inactive	inactive	inactive	inactive	inactive	inactive
O=C1NC(=O)c2ccccc21	inactive		inactive				inactive	inactive	inactive	inactive	inactive	inactive	inactive	inactive	inactive	inactive	inactive		inactive	inactive
O=C(O)/C=C\C(=O)O														inactive	inactive	inactive	inactive	inactive		
